In publication PMC7819943, “Rice protein-binding microarrays: a tool to detect cis-acting elements near promoter regions in rice”:
Whole data set: some 39,000 sequences, median “fluorescence intensity (a.u.)” near 4,300, cut for the highest 2% near 39,000. For the sample, the highest values were picked, then their nearest neighbours and some sequences at random.

What follows are sequences tested against T1, OsSMF1 (Oryza sativa, UniProt Q6ZLB0 1-436) (assay: protein-binding microarray (RPBM); PBS, 2% BSA, 51.3 ng/ul salmon testes DNA, 50 uM zinc acetate, 200 nM TF, 25 C, 1 h; high values mean tight binding). Conditions: protein: recombinant; tags: N-terminal polyhistidine and DsRed monomer fusion (pET32a); chain copies: 2; label: CyDye5-dUTP incorporated in the synthesized complementary strand; 3' TTTTT single-stranded linker to array surface; dsDNA, one strand shown.
T1 sequence: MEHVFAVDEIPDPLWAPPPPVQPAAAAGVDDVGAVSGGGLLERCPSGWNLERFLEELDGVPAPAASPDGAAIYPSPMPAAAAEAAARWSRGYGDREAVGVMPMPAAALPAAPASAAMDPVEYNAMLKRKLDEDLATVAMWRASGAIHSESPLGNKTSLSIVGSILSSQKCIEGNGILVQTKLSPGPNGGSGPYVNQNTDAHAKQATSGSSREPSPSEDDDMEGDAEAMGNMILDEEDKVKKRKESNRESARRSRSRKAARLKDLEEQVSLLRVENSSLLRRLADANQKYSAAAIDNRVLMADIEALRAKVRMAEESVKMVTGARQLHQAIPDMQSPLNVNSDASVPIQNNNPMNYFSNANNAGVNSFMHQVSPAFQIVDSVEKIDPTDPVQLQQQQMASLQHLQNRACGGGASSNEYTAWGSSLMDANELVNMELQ
In short: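 Using Ni–NTA, transcription factors fused N-terminally to polyhistidine and DsRed were purified after expression in E. coli BL21-CodonPlus. These were incubated at 200 nM with a blocked, double-stranded custom Agilent array for 1 h at 25 °C in a buffer containing 50 µM zinc acetate, and the array was washed. The binding signal is per-feature fluorescence intensity (arbitrary units) on an Axon 4000B scanner.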

Sequence	binding signal
ATTGCAACCGGAGAGCCTGACCAAAGAAATTCAGATCCTTCGGAGTCACCTAGTGCAG	3200 fluorescence intensity (a.u.)
CTTCAAGAAGGTTACGCTGACAGAACGGCGACAACGTCCGCGGAGTCACCTAGTGCAG	3220 fluorescence intensity (a.u.)
TTTAGATGGCGGTTTTGGCTGACGTGGCGTCTACGTGACGCGGAGTCACCTAGTGCAG	30700 fluorescence intensity (a.u.)
AACTGGAACCCTTAGCCACTGTGAGGTGTACATCTGACAACGGAGTCACCTAGTGCAG	4990 fluorescence intensity (a.u.)
ATCTAATTGCCACATAAGCACTACGTCAATAACACGTTAGCGGAGTCACCTAGTGCAG	10100 fluorescence intensity (a.u.)
TCGCAACAACAAGAATGATGATGGCATGACGAAAATGCTACGGAGTCACCTAGTGCAG	3570 fluorescence intensity (a.u.)
TGACCTACTTGCACTTATAATTTATAGTATTATGATGTGTCGGAGTCACCTAGTGCAG	3290 fluorescence intensity (a.u.)
TTTTCGGATCAAATTGCCACGTAAGCGCCACGTCAGATGACGGAGTCACCTAGTGCAG	16000 fluorescence intensity (a.u.)
TCCCGAAACCCGACACGCGGCACCGATCGATCGATCGATCCGGAGTCACCTAGTGCAG	3240 fluorescence intensity (a.u.)
CGCTACCGTGGCATGCCACGTCACCGGATGGAGCGGGTCGCGGAGTCACCTAGTGCAG	20100 fluorescence intensity (a.u.)
AGCGGACGCGCGGTATGGTCGATGGATGATGACACACGGTCGGAGTCACCTAGTGCAG	5210 fluorescence intensity (a.u.)
TTTGCATTGACTTGATATAGTATGTCACCATCACACTATCCGGAGTCACCTAGTGCAG	5460 fluorescence intensity (a.u.)
GAGAATGATGTATGCACGCAGATGACATGGTATGATGAACCGGAGTCACCTAGTGCAG	4370 fluorescence intensity (a.u.)
TTTAATTCAAATGCCACCTAAGCACCACGTCAGCGAAACCCGGAGTCACCTAGTGCAG	42600 fluorescence intensity (a.u.)
GTGCTGGCCAAATGGGCCGGGCCAAGGCCTCGGTAACCACCGGAGTCACCTAGTGCAG	42300 fluorescence intensity (a.u.)
GAGAGAATCTTGGAACGATTAGTAGTACATAAAGTAGAATCGGAGTCACCTAGTGCAG	3650 fluorescence intensity (a.u.)
TATCATTTGTCAAACACACCCATATCCCATTTGCCAATCACGGAGTCACCTAGTGCAG	3890 fluorescence intensity (a.u.)
ATATATACTCCAAGCTCGGTGAGCCAGCATCACCACCAACCGGAGTCACCTAGTGCAG	3220 fluorescence intensity (a.u.)
TCGGCAAGCTGAGACGGCTAGTGAACCTATCAGCCATCAGCGGAGTCACCTAGTGCAG	15900 fluorescence intensity (a.u.)
GCAAGCAAAGAAAGTTGTCATCATCCCAATCCTCCTCCGCCGGAGTCACCTAGTGCAG	4050 fluorescence intensity (a.u.)
CGGCAGCCACCTCCCCACTCCATCCTCTCGTCCCCTTTTACGGAGTCACCTAGTGCAG	3870 fluorescence intensity (a.u.)

Sequence	binding signal
GGCCTGTCGTACAAGCCGCTTTGCTTGGGCATACAAGCAACGGAGTCACCTAGTGCAG	65100 fluorescence intensity (a.u.)
GCTGGCCCATCTCCTTGCCCACCCATGGGCCTGAAAGCCGCGGAGTCACCTAGTGCAG	49900 fluorescence intensity (a.u.)
ATTATAGGTCCAGCTAAGTTGGCCCTGGTATATATATTGGCGGAGTCACCTAGTGCAG	3980 fluorescence intensity (a.u.)
GCGTGCCGAAGGTGTGTCCCCTGCACCGGCTCCGGCAGGTCGGAGTCACCTAGTGCAG	9960 fluorescence intensity (a.u.)
TCGGCCGTCGGATCGCGCGCGAAACGCTGTGATGTGCTGGCGGAGTCACCTAGTGCAG	4480 fluorescence intensity (a.u.)
GCAGTCTTGTAGTCTCGTGCACCAATCGTCGCGCCGCGGCCGGAGTCACCTAGTGCAG	22300 fluorescence intensity (a.u.)
ACCGCATCACATCAAGCATCCACCAACCAACCCAACAACACGGAGTCACCTAGTGCAG	3910 fluorescence intensity (a.u.)
GCAGGCGTCGGTTTCGCGGCTGGCAGCGGCGGCTCGCTCACGGAGTCACCTAGTGCAG	3200 fluorescence intensity (a.u.)
CTGTGAGTTCGTTGTCTGAGTGAGAGCTGGACGTGCTGCACGGAGTCACCTAGTGCAG	33000 fluorescence intensity (a.u.)
CAGACCAGGGTTACTCTCCTCAACATTCTTAGCTCATAGACGGAGTCACCTAGTGCAG	47700 fluorescence intensity (a.u.)
AAGCGCACGCACACATATGCCACGCATTGACGCATGGCACCGGAGTCACCTAGTGCAG	5630 fluorescence intensity (a.u.)
ATTATGTAATGCCTGTTGATGTCAGACCACTCCAAATGCTCGGAGTCACCTAGTGCAG	3480 fluorescence intensity (a.u.)
TAAGGAGGGTGTTGGGAGGGTGGGAGCTTTGCTTGGGGTGCGGAGTCACCTAGTGCAG	3950 fluorescence intensity (a.u.)
CTGCACATAATAACGTGGATGAATCTTAAACGTCCATTTACGGAGTCACCTAGTGCAG	47100 fluorescence intensity (a.u.)
AGACTGAAAGAGAGAGGAAGGAAGAGAGATGACGTGGCATCGGAGTCACCTAGTGCAG	35800 fluorescence intensity (a.u.)
TTCTGATTAGGCTGCCACATTGGCGGCACGTGTGATAGCTCGGAGTCACCTAGTGCAG	45900 fluorescence intensity (a.u.)
CCTGAGGAGGGAAGGGTCGATGTGGAGGAGCGGCGGCGACCGGAGTCACCTAGTGCAG	3500 fluorescence intensity (a.u.)
CCGCCTTGCGTGGCTGAACTTCTTCTGATGGTCCCCGCCTCGGAGTCACCTAGTGCAG	3290 fluorescence intensity (a.u.)
CATAGTGCAGGGGAGAAGCCAGGGAAGAGGGAGGTGACGTCGGAGTCACCTAGTGCAG	3290 fluorescence intensity (a.u.)
TTACGATATAGTGTGCCAATTGGCACACCTACATTTTAGTCGGAGTCACCTAGTGCAG	45700 fluorescence intensity (a.u.)
AATTACATAATTTTAATACGAAGATGAATGATCAAATATACGGAGTCACCTAGTGCAG	56600 fluorescence intensity (a.u.)
